From PubChem BioAssay AID2242 (National Center for Advancing Translational Sciences (NCATS), 2010)
Among all 200,000 compounds or so, about 720 (0.36%) were called active. About 8% were inconclusive and are not listed. The call rests on the fitted dose curve; in most records, active means well fitted activation curve with a large enough effect; inconclusive means small, poorly fitted or top-dose-only effect, or effect the other way, or another doubt; inactive means flat fitted curve, though single readings scatter. This is one part of the list.

Each molecule was assayed against Lysosomal alpha-glucosidase (Homo sapiens) (UniProt P10253) (assay: qHTS Assay for Activators of Human alpha-Glucosidase as a Potential Chaperone Treatment of Pompe Disease). Conditions: purified enzyme, 4-MU-alpha-glucoside fluorescence, 20 min; series mostly up to 76.9 µM.
Summary of the method: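 Fluorogenic assay, 4 nM enzyme, 400 uM 4-methylumbelliferyl-[…], pH 5.0 citrate/phosphate buffer with 0.005% Tween-20, compounds up to 77 uM, 20 min at room temperature. NaOH/glycine stop, Ex 365/Em 440 nm; AC50 from Hill fits.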
Further: nearly all actives have a fitted effect of over 80% in size.
Potency means the concentration at half of the fitted maximal effect.

Potency, active:
N#Cc1c(-c2ccco2)cc(-c2cccnc2)nc1N 28.2 µM
Cc1c2c(n3c(nc4ccccc43)c1C#N)N(CCCN(C)C)CC2 35.5 µM
O=C1c2cnc3ncnn3c2CC2c3ccccc3CCN12 (configuration not stated) 12.6 µM
CC(=O)Oc1ccc2c(C)c(CC(C)O)c(=O)oc2c1 (configuration not stated) 39.8 µM
CCOP(=O)(OCC)c1nc(-c2cccc3ccccc23)oc1NCc1ccc(OC)cc1 35.5 µM
Nc1c(S(=O)(=O)c2cccs2)c2nc3ccccc3nc2n1CC1CCCO1 (configuration not stated) 31.6 µM
COCCn1c(-c2ccco2)nc2nc3ccccc3nc21 35.5 µM
Nc1c(Cl)cc(Cl)cc1C(=O)OCC(=O)N1CCOCC1 31.6 µM
CCOC(=O)c1cc2c(s1)-c1c(C)cccc1OC2 35.5 µM
CC(C)CCNc1nc(-c2ccco2)c2c(c1C#N)CCCC2 31.6 µM
COc1ccc2cc3cc(C(=O)NCCN4CCc5ccccc5C4)oc3nc2c1 35.5 µM
Nc1nc(N)c2nc(-c3ccccc3)c(N)nc2n1 39.8 µM
C=CCn1c(N)c(C(=O)OCC(C)C)c2nc3ccccc3nc21 35.5 µM
O=C(Nc1cccc(-c2cn3cccnc3n2)c1)c1ccco1 28.2 µM
CCCCC(NS(=O)(=O)c1ccc(C)cc1)C(=O)Oc1ccc2c3c(c(=O)oc2c1)CCC3 (configuration not stated) 31.6 µM
CCOC(=O)CC1C(=O)NCCN1C(=O)c1cc2c(=O)n3ccccc3nc2s1 (configuration not stated) 35.5 µM
COc1ccc2cc3cc(C(=O)NCCN4CCN(c5ccccc5F)CC4)oc3nc2c1 35.5 µM
CCN(CC)Cc1c(O)ccc2c(C)c(CC(=O)OC)c(=O)oc12 35.5 µM
Cc1c(CCC(=O)O)c(=O)n2c([nH]c3ccccc32)c1C#N 35.5 µM
CCCCCn1c(=O)[nH]c2cc(C(=O)O)ccc2c1=O 35.5 µM
CCOCCCn1c(=NC(C)=O)c(C#N)cc2c(=O)n3cccc(C)c3nc21 31.6 µM
Nc1c(C(=O)NCCN2CCOCC2)c2nc3ccccc3nc2n1-c1ccccc1 35.5 µM
COCCn1c(=O)[nH]c2cc(C(=O)NCc3cccnc3)ccc2c1=O 35.5 µM
CCOC(=O)c1c(N)n(CCOC(=O)c2cccs2)c2nc3ccccc3nc12 31.6 µM
Cc1ccc(-c2cn3cccnc3n2)cc1NC(=O)c1ccc(Br)o1 35.5 µM
Cc1ccc2nc(-c3ccc(NS(=O)(=O)c4ccc(F)cc4)cc3)sc2c1 35.5 µM
O=c1oc2cc(O)ccc2cc1-c1ccc(F)cc1 25.1 µM
Cc1c(C)c2cc(Cl)c(O)c(CN(C)C)c2oc1=O 39.8 µM
CC12CCC(=O)N1c1c(sc3nc(N4CCOCC4)c4c(c13)CCCC4)C(=O)N2 (configuration not stated) 35.5 µM
Cc1ccc2cc3c(nc2c1)N(c1ccccc1)CC3 22.4 µM
C=CCn1c(N)c(C(=O)OC(C)(C)C)c2nc3ccccc3nc21 35.5 µM
CCOC(=O)c1sc2c(c1C)C(c1cccs1)C1=C(CCCC1=O)N2 (configuration not stated) 25.1 µM
CC(C)(C)c1cc(C(F)(F)F)c(C#N)c(=O)[nH]1 35.5 µM
CC(C)Cn1c(N)c(S(=O)(=O)c2cccs2)c2nc3ccccc3nc21 25.1 µM
CCCn1c(=N)c(C(=O)NC2CCCC2)cc2c(=O)n3cccc(C)c3nc21 28.2 µM
COC(=O)C1=CNC=C(C(=O)OC)C1c1cccc(OC)c1 31.6 µM
Nc1ccc(-c2nc3ccc(N)cc3[nH]2)cc1 39.8 µM
COc1ccc2cc3cc(C(=O)NCc4cccnc4)oc3nc2c1 31.6 µM
c1ccc(CCNc2ccnc3cc4ccccc4cc23)cc1 22.4 µM
COC(=O)C1=CN(Cc2cccs2)C=C(C(=O)OC)C1c1ccc(OC)cc1OC 35.5 µM
COC(=O)C1=CN(CCCN2CCCC2=O)C=C(C(=O)OC)C1c1cccs1 39.8 µM
CCN1C=C(C(=O)OC)C(c2cccc(C)c2)C(C(=O)OC)=C1 35.5 µM
COC(=O)c1cc2c(=O)n3ccccc3nc2n(C)c1=N 25.1 µM
CCOCCCn1c(=NC(C)=O)c(C#N)cc2c(=O)n3ccccc3nc21 31.6 µM
CCCN(CC(=O)Nc1ccc(Cl)cc1Cl)C(=O)/C=C/c1cc(OC)ccc1OC 31.6 µM
Cc1ccc2nc(-c3ccc(NS(=O)(=O)c4ccc(F)c(F)c4)cc3)sc2c1 3.55 µM
CC(=O)Nc1nc2ccc(-c3nc4ccccc4o3)cc2s1 25.1 µM
CN(C)Cc1c(O)c(Cl)cc2c3c(c(=O)oc12)CCCC3 35.5 µM
CCCCN(CC)CCNC(=O)CCC(=O)Nc1ccc2nc(N3CCN(C)CC3)cc(C)c2c1 28.2 µM
N#Cc1c(-c2ccccc2F)cc(-c2cccnc2)nc1N 35.5 µM
CC(NC(=O)CCSc1nc(-c2ccc3c(c2)OCO3)cc(C(F)(F)F)n1)c1ccccc1 (configuration not stated) 35.5 µM
CCN(CC)Cc1c(O)c(Cl)cc2c(C)cc(=O)oc12 35.5 µM
N#Cc1c(C(F)(F)F)cc(-c2ccc(Cl)cc2)[nH]c1=O 39.8 µM
COc1cccc(-c2ccc(C#N)c(=O)[nH]2)c1 39.8 µM
Cn1c(-c2cc3ccc(OC(=O)C(C)(C)C)cc3oc2=O)nc2ccccc21 39.8 µM
CCCc1cc(NCc2ccccn2)n2c(nc3ccccc32)c1C#N 35.5 µM
CC(C)CN(Cc1c(O)ccc2c3c(c(=O)oc12)CCC3)CC(C)C 31.6 µM
COc1cccc(-c2cc(C(F)(F)F)c(C#N)c(=O)[nH]2)c1 35.5 µM
O=S(=O)(c1ccc(N2CCC(c3ccc(Cl)cc3)=N2)cc1)N(CCO)CCO 35.5 µM
CSc1nc2oc3c(c2c2nncn12)CC(C)(C)SC3 39.8 µM
CCNc1nc2nc3ccc(C)cn3c(=O)c2cc1C(=O)NCC1CCCO1 (configuration not stated) 35.5 µM
Cc1cc(=O)oc2cc(OCc3ccc(C(=O)N4CCN(c5ccccc5)CC4)cc3)ccc12 39.8 µM
CCC(=O)c1ccc(/C=C/c2nc3ccccc3n2C)o1 35.5 µM
CC(C)(C)OC(=O)c1c(N)n(CCCN2CCCC2=O)c2nc3ccccc3nc12 31.6 µM
CCCOc1cc(N(CC)CC)ccc1/C=C(/C#N)c1nc2ccc(C)cc2[nH]1 35.5 µM
Cc1c(O)ccc2c3c(c(=O)oc12)CCCC3 35.5 µM
CCCCCn1c(=O)c(-c2nc3ccccc3[nH]2)c(O)c2ccccc21 39.8 µM
